# Laboratory results: PubChem BioAssay (NCATS)
# Inconclusive results are not listed. Active and inactive are the calls of the source. The call rests on the fitted dose curve; in most records, active means well fitted inhibition curve with a large enough effect; inconclusive means small, poorly fitted or top-dose-only effect; inactive means flat fitted curve, though single readings scatter. Where a SMILES comes first, the peptide text is derived from it. [ ]: non-standard residue; d: D form.
# Target: Calcium and integrin-binding protein 1 (Homo sapiens) (UniProt Q99828)
# Test: Primary qHTS for Identification of Calcium Integrin Binding Protein 1 (CIB1) Competitor (AID 1508620);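 further: GST tagged CIB1 binding a fluorescein labelled alphaIIb integrin peptide tracer; top concentration of the series differs between compounds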
# Conditions: CIB1-GST / FITC-alphaIIb peptide fluorescence polarization; series mostly up to 57.7 µM; activity change, negative = inhibition: at the top concentration
# Method in brief: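 CIB1-GST (1 uM final) and compound incubated 15 min at room temperature before adding FITC-alphaIIb peptide tracer (100 nM final). Competition for binding read by fluorescence polarization (ex 480, em 540) after another 15 min at room temperature.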
# On the % scale 0 is the no-effect control and ±100 the full control effect.
# Chain of Calcium and integrin-binding protein 1 (Homo sapiens) (Q99828 whole entry, looked up): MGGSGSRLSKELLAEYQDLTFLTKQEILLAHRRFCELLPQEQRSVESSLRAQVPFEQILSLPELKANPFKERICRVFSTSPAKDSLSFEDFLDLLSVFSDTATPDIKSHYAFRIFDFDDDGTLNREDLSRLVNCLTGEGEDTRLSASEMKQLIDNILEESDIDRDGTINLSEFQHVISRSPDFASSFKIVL
Compound,"activity change, negative = inhibition",Potency
CC1(C)CC2C3=CCC4C5(C)CCC(OC6OC(C(=O)O)C(O)C(O)C6OC6OC(CO)C(O)C(O)C6OC6OC(CO)C(O)C(O)C6O)C(C)(CO)C5CCC4(C)C3(C)CCC2(C)C(OC2OCC(O)C(OC3OC(CO)C(O)C(O)C3O)C2O)C1O (stereo unspecified),-16.4% [at 12.4 µM] (inactive),–
CC(=O)O[C@@H]1[C@@H](OC(=O)/C=C/c2ccccc2)[C@H](C)O[C@@H](O[C@H]2[C@@H]3C=CO[C@@H](O[C@@H]4O[C@H](CO)[C@@H](O)[C@H](O)[C@H]4O)[C@@H]3[C@@]3(CO)O[C@@H]23)[C@@H]1OC(C)=O,2% [at 30.2 µM] (inactive),–
Nc1ncnc2c1ncn2[C@H]1CCCO1,2.7% [at 114 µM] (inactive),–
CCNC(=O)[C@@H]1CCCN1C(=O)[C@H](CCCN=C(N)N)NC(=O)[C@H](CC(C)C)NC(=O)[C@@H](C)NC(=O)[C@H](Cc1ccc(O)cc1)NC(=O)[C@H](CO)NC(=O)[C@H](Cc1c[nH]c2ccccc12)NC(=O)[C@H](Cc1cnc[nH]1)NC(=O)[C@@H]1CCC(=O)N1,-13% (inactive),–
OC[C@H]1O[C@@H](OCCc2ccc(O)cc2)[C@H](O)[C@@H](O)[C@@H]1O,-1.89% [at 114 µM] (inactive),–
CCC(C)/C=C(C)/C=C/C1=CC2=C(Cl)C(=O)C(C)(OC(C)=O)C(=O)C2=CN1C1CCCCN(C(CCC(N)=O)C(=O)O)C1=O (stereo unspecified),-16.8% [at 30.2 µM] (inactive),–
Cc1cc(O)c(C(C)C)cc1O[C@@H]1O[C@H](CO)[C@@H](O)[C@H](O)[C@H]1O,-0.575% (inactive),–
CC(C)(C)NCc1cc(Nc2ccnc3cc(Cl)ccc23)c2c(c1O)CCCC2,-3.89% [at 1.07 µM] (inactive),–
COc1ccc2c(c1)O[C@H](O[C@@H]1O[C@H](CO)[C@@H](O)[C@H](O)[C@H]1O)C(=O)N2,1.98% (inactive),–
CC1NC(=O)C(Cc2c[nH]c3ccccc23)NC1=O (stereo unspecified),-4.49% [at 114 µM] (inactive),–
C1CCN2CC3C[C@@H](CN4CCCC[C@@H]34)[C@H]2C1,3.88% [at 114 µM] (inactive),–
COc1ccc2cc(OCC3(C(=O)O)CN(C(=O)c4ccc(F)cc4)C3)ccc2c1,-1.14% [at 114 µM] (inactive),–
CC1OC(OC2C(O)C(C(=O)O)OC(OC3CCC4(C)C(CCC5(C)C4C=CC4=C6CC(C)(C)CC(O)C6(C)CCC45C)C3(C)C)C2OC2OCC(O)C(O)C2O)C(O)C(O)C1O (stereo unspecified),2.04% [at 30.2 µM] (inactive),–
CCOc1nc2cccc(C(=O)O)c2n1Cc1ccc(-c2ccccc2-c2noc(=O)[nH]2)cc1,-14.5% [at 114 µM] (inactive),–
CC1(C)C(=O)C(C)(C)c2cc(C(=O)Nc3ccc(C(=O)O)cc3)ccc21,4.95% [at 114 µM] (inactive),–
CC(=O)[C@@H]1CC[C@]2(C(=O)O)CC[C@]3(C)C(CCC4[C@@]5(C)CC[C@H](O)C(C)(C)C5CC[C@]43C)C12 (stereo partly specified),1.69% (inactive),–

Compound,"activity change, negative = inhibition",Potency
CC(C)=CCC/C(C)=C/CC/C(C)=C/CC[C@]1(C)CCc2cc(O)cc(C)c2O1,3.21% (inactive),–
CC(=O)N[C@H](Cc1ccc(O)cc1)C(=O)N[C@H](CCCN=C(N)N)C(=O)N[C@H](Cc1ccccc1)C(N)=O (Ac-[dY]-[dR]-[dF]-NH2),1.93% [at 114 µM] (inactive),–
CC12CC34C=CC(=O)C(C)(CCC(=O)O)C3C(CC1C4)O2 (stereo unspecified),-0.0631% [at 114 µM] (inactive),–
COC1=CC(=O)O[C@@H](/C=C/c2ccccc2)[C@@H]1O,1.26% [at 114 µM] (inactive),–
CC(=O)Oc1cc2c(s1)CCN([C@H](C(=O)C1CC1)c1ccccc1F)C2,-1% [at 114 µM] (inactive),–
O=C(O)C[C@@H](NC(=O)c1cc(-c2ccc(-c3ccncc3)cc2)cs1)c1ccccc1,-11.6% [at 114 µM] (inactive),–
CCNC(=O)CCC/C=C\C[C@@H]1[C@@H](/C=C/C(O)CCc2ccccc2)[C@@H](O)C[C@@H]1O (stereo partly specified),-0.263% [at 114 µM] (inactive),–
NCc1ccc(OCCCc2sc(-c3ccc4c(c3)/C(=N/Nc3nc5ccccc5s3)CCC4)nc2C(=O)O)cc1,–,inactive
CC(C)C1=CC2=CCC3[C@](C)(CCC[C@@]3(C)C(=O)O)C2CC1=O (stereo partly specified),0.262% (inactive),–
COc1cc2c(cc1O)C1(Cc3ccc4c(c3C1=O)OCO4)N(C)CC2 (stereo unspecified),-11.7% (inactive),–
COC(=O)[C@H](CC1C=NC=N1)NCC12CC3CC(CC(C3)C1)C2 (stereo partly specified),-0.602% [at 114 µM] (inactive),–
C=Cc1cc(O)cc2nc(-c3ccc(O)c(F)c3)oc12,-4.82% [at 114 µM] (inactive),–
CC[C@H]1OC(=O)C[C@@H](O)[C@H](C)[C@@H](O[C@@H]2O[C@H](C)[C@@H](O)[C@H](N(C)C)[C@H]2O)[C@@H](CCN2C[C@H](C)C[C@H](C)C2)C[C@@H](C)C(=O)/C=C/C(C)=C/[C@@H]1CO[C@@H]1O[C@H](C)[C@@H](O)[C@@H](OC)[C@H]1OC,-5.76% [at 114 µM] (inactive),–
CC1=C2[C@@H]([C@H](C)CC[C@H]2/C=C(\C)C(=O)O)[C@H](O)C1,-3.68% [at 114 µM] (inactive),–
C#C[C@]1(O)CC[C@H]2[C@@H]3CCC4=C/C(=N/O)CC[C@@H]4[C@H]3CC[C@@]21CC,0.949% [at 114 µM] (inactive),–
